From PubChem BioAssay (EPA / NIEHS)
“And” between values parts separate entries of the source, which are not always exact repeats. Identical values can stand only once. Inconclusive results are not listed. A structure can be active in one record and inactive in another. The source made the active and inactive calls. Rule for the calls: active = hit-call score of the fitted dose curve at least 0.9, where 1 is the maximum; inconclusive = response in the unintended direction; inactive = score below 0.9.

Columns and labels:
[1] = target: Bile acid receptor (Homo sapiens) (UniProt Q96RI1); assay: NVS_NR_hFXR_Antagonist: NovaScreen (NVS) Nuclear Receptor Binding Assay for human Farnesoid X Receptor Antagonism (FXR) (AID 2283350)
Outline: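 Cell-free TR-FRET ligand-binding read-out on human FXR (NR1H4) in antagonist mode, measured 1 h after dosing. Primary screen in duplicate at 25 uM, actives retested in concentration series; signal loss scored versus DMSO.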

[2] = target: Retinoic acid receptor alpha (Homo sapiens) (UniProt P10276); assay: NVS_NR_hRAR_Antagonist: NovaScreen (NVS) Nuclear Receptor Binding Assay for human Retinoic Acid Alpha Receptor Antagonism (RAR) (AID 2283358)
Outline: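 TR-FRET, cell-free, antagonist format; 2 h incubation after dosing; DMSO = baseline; signal loss fitted; 25 uM duplicate primary, then conc. series.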

[3] = target: human Thyroid Receptor Alpha (TRa), THRA (gene 7067) (UniProt P10827); assay: NVS_NR_hTRa_Antagonist: NovaScreen (NVS) Nuclear Receptor Binding Assay for human Thyroid Receptor Alpha Antagonism (TRa) (AID 2283362);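 note: activity is loss of signal relative to DMSO baseline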
Outline: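 In this biochemical format, receptor protein is dosed with chemical and read after 1 hour via AlphaLISA. Decreases from the DMSO baseline indicate antagonist activity; screening used 25 uM in duplicate before concentration-response confirmation.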

[4] = target: Glucocorticoid receptor (Homo sapiens) (UniProt P04150); assay: NVS_NR_hGR: NovaScreen (NVS) Nuclear Receptor Binding Assay for human Glucocorticoid Receptor (GR) (AID 2283363)
Outline: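 Competitive displacement of a labelled ligand was measured on cell-free receptor preparations after 16 h exposure. Initial testing used 25 uM in duplicate with plate controls; confirmed actives went into concentration series.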

[5] = target: guinea pig Sigma Receptor, Non-selective Binding, SIGMAR1 (gene 100135589) (UniProt Q60492); assay: NVS_OR_gSIGMA_NonSelective: NovaScreen (NVS) Nuclear Receptor Binding Assay for guinea pig Sigma Receptor, Non-selective Binding (AID 2283367)
Outline: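 gp brain membr., radioligand displacement, 1 h, filtration + scint. counting; DMSO = baseline; 25 uM x2 primary, conc.-response confirm.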

[6] = target: human Adenosine Transporter (Adot), SLC29A1 (gene 2030) (UniProt Q99808); assay: NVS_TR_hAdoT: NovaScreen (NVS) Transporter Assay for human Adenosine Transporter (Adot) (AID 2283368)
Outline: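 U937-derived membranes, cell-free radioligand binding, filter scintillation 1 h after dosing. 25 uM duplicate screen; hits (e.g. 30% inhibition) run in concentration-response up to 50 uM; loss of signal versus DMSO.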

[7] = test system: guinea pig Dopamine Transporter (DAT), gene 100714898; assay: NVS_TR_gDAT: NovaScreen (NVS) Transporter Assay for guinea pig Dopamine Transporter (DAT) (AID 2283369);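 note: active compounds lower bound radioligand signal relative to DMSO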
Outline: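 Primary pass: duplicate wells at 25 uM, threshold e.g. 30% inhibition. Follow-up: singleton concentration-response, highest 50 uM. Radioligand binding on guinea pig striatal membranes, 2 h, filtration scintillation detection.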

[8] = target: Peroxisome proliferator-activated receptor gamma (Homo sapiens) (UniProt P37231); assay: NVS_NR_hPPARg: NovaScreen (NVS) Nuclear Receptor Binding Assay for human Peroxisome Proliferator-activated Receptor gamma (PPARg) (AID 2283370)
Outline: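 Extracted receptor protein, cell-free; compound incubated 2 h then fluorescence polarization read. Baseline: DMSO. Actives from 25 uM duplicate screen re-run across concentrations.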

[9] = target: human Serotonin Transporter (SERT), SLC6A4 (gene 6532) (UniProt P31645); assay: NVS_TR_hSERT: NovaScreen (NVS) Transporter Assay for human Serotonin Transporter (SERT) (AID 2283372)
Outline: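 Radioligand binding to native SERT in human platelet membranes, read by filter-based scintillation counting 1 h after dosing. Primary screen in duplicate at 25 uM; actives followed up in concentration series; loss of signal versus DMSO baseline.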

[10] = target: Estrogen receptor (Homo sapiens) (UniProt P03372); assay: OT_ER_ERaERa_1440: Odyssey Thera (OT) 24-hour HEK293T Protein-Complementation Assay for Estrogen Receptor-alpha/-alpha Homodimer (AID 2283349);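 note: hits raise fluorescence above DMSO for agonists and antagonists alike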
Outline: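 Protein-fragment complementation between two human ERα ligand-binding domains (aa 310-547) in stably transfected HEK293T cells was monitored after 24 h treatment, using fluorescence intensity relative to vehicle controls.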

[11] = target: Estrogen receptor (Homo sapiens) (UniProt P03372); assay: OT_ER_ERaERa_0480: Odyssey Thera (OT) 8-hour HEK293T Protein-Complementation Assay for Estrogen Receptor-alpha/-alpha Homodimer (AID 2283351);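 note: rise in fluorescence from reassembled reporter fragments on ERα LBD homodimer in nucleus or whole cell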
Outline: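 Binding reporter in which dimerisation of ERα LBD (aa 310-547) fusions reconstitutes a fluorescent reporter in HEK293T cells. Compounds incubated 8 h; mean fluorescence intensity increase versus DMSO scored.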

[12] = target: Androgen Receptor/SRC-1 Co-activator, AR (gene 367) (UniProt P10275); assay: OT_AR_ARSRC1_0960: Odyssey Thera (OT) 16-hour HEK293T Protein-Complementation Assay for Androgen Receptor/SRC-1 Co-activator (AID 2283353);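 note: actives raise the signal above DMSO so potency reflects increased AR and SRC-1 complex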
Outline: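 Interaction of AR with SRC-1 was followed by YFP fragment complementation in HEK293T cells after 16 h of dosing. Gain of nuclear-over-cytoplasmic 488 nm fluorescence against DMSO controls defined activity.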

[13] = target: rat Androgen Receptor (AR), Ar (gene 24208) (UniProt P15207); assay: NVS_NR_rAR: NovaScreen (NVS) Nuclear Receptor Binding Assay for rat Androgen Receptor (AR) (AID 2283366)
Outline: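 Cell-free radioligand binding on extracts of prostate from testosterone-pretreated rats, read by filter-based scintillation counting 18 h after dosing. Loss of bound signal fitted positively versus DMSO; primary screen in duplicate at 25 uM, actives followed up in concentration series.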

[14] = target: Estrogen receptor (Homo sapiens) + Estrogen receptor beta (Homo sapiens) (UniProt P03372+Q92731); assay: OT_ER_ERaERb_1440: Odyssey Thera (OT) 24-hour HEK293T Protein-Complementation Assay for Estrogen Receptor-alpha/-beta Homodimer (AID 2283356);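 note: heteromer of ER alpha and ER beta binding domains; hits raise reporter fluorescence and both agonists and antagonists give an increase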
Outline: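 24 h exposure; HEK293T PCA cells with ERα/ERβ LBD fragments; signal rise in nuclear or whole-cell fluorescence over vehicle.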

[15] = target: human Peroxisome Proliferator-activated Receptor alpha (PPARa), PPARA (gene 5465) (UniProt Q07869); assay: NVS_NR_hPPARa: NovaScreen (NVS) Nuclear Receptor Binding Assay for human Peroxisome Proliferator-activated Receptor alpha (PPARa) (AID 2283359);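 note: activity means loss of TR-FRET signal versus DMSO baseline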
Outline: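 Chemicals were first screened in duplicate at 25 uM, and active ones were retested across concentration series. Binding was monitored by TR-FRET one hour after dosing, with decreased signal against DMSO counted as activity.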

[16] = target: Nuclear receptor subfamily 1 group I member 2 (Homo sapiens) (UniProt O75469); assay: NVS_NR_hPXR: NovaScreen (NVS) Nuclear Receptor Binding Assay for human Pregnane X Receptor (PXR) (AID 2283365);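 note: a drop in FRET signal versus DMSO baseline means the compound binds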
Outline: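 Read-out: TR-FRET, human PXR, 2 h post-dosing, cell-free. Loss of signal vs DMSO taken as binding activity; 25 uM primary, concentration series secondary.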

[17] = target: Retinoic acid receptor alpha (Homo sapiens) (UniProt P10276); assay: NVS_NR_hRARa_Agonist: NovaScreen (NVS) Nuclear Receptor Binding Assay for human Retinoic Acid Alpha Receptor Agonism (RAR) (AID 2283361)
Outline: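 Readout is time-resolved fluorescence resonance energy transfer after a 2 h exposure of cell-free extracted receptor protein. Initial testing used 25 uM in duplicate, with concentration-response follow-up for active chemicals.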

[18] = test system: rat Norepinephrine Transporter (NET), gene 83511; assay: NVS_TR_rNET: NovaScreen (NVS) Transporter Assay for rat Norepinephrine Transporter (NET) (AID 2283373)
Outline: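 Rat forebrain membranes; radioligand binding measured by filter-based scintillation counting 1 hour after dosing. Loss of specific binding versus DMSO baseline scored; primary screen in duplicate at 25 uM, actives followed up in concentration series.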

[19] = target: rat Mineralocorticoid Receptor (MR), Nr3c2 (gene 25672) (UniProt P22199); assay: NVS_NR_rMR: NovaScreen (NVS) Nuclear Receptor Binding Assay for rat Mineralocorticoid Receptor (MR) (AID 2283355)
Outline: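 Adrenalectomized rat brain supernatant was dosed with test chemical, then radioligand binding was measured by scintillation counting at 24 h. Initial testing ran in duplicate at 25 uM, followed by concentration series for actives.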

Measured: AC50

Chain of Bile acid receptor (Homo sapiens) (Q96RI1 whole entry, looked up): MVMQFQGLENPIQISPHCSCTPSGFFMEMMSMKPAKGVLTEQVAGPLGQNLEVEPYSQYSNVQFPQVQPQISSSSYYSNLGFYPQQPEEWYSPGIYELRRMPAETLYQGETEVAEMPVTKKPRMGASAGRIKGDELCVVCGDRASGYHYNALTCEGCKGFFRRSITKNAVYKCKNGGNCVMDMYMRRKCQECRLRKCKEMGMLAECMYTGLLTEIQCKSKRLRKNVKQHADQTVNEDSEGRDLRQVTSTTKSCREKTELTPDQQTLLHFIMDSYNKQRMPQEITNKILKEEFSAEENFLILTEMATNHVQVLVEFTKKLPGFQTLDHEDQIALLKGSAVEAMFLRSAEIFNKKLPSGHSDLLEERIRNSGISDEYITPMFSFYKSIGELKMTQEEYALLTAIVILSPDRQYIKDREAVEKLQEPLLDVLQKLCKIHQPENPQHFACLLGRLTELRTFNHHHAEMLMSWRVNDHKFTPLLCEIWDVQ
Chain of Retinoic acid receptor alpha (Homo sapiens) (P10276 whole entry, looked up): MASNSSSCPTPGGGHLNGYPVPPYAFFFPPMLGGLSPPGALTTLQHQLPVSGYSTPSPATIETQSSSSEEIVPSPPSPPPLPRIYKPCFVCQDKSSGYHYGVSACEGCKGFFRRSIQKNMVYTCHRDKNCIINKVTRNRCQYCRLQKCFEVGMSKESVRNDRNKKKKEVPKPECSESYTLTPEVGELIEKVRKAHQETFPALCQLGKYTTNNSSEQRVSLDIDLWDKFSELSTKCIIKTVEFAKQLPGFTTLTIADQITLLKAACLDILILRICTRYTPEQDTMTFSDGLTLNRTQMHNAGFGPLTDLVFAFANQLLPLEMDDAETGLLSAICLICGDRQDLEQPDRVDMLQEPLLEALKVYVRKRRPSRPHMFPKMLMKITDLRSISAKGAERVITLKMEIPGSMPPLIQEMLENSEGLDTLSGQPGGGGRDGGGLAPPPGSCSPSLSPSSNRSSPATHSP
Chain of human Adenosine Transporter (Adot), SLC29A1 (gene 2030) (Q99808 whole entry, looked up): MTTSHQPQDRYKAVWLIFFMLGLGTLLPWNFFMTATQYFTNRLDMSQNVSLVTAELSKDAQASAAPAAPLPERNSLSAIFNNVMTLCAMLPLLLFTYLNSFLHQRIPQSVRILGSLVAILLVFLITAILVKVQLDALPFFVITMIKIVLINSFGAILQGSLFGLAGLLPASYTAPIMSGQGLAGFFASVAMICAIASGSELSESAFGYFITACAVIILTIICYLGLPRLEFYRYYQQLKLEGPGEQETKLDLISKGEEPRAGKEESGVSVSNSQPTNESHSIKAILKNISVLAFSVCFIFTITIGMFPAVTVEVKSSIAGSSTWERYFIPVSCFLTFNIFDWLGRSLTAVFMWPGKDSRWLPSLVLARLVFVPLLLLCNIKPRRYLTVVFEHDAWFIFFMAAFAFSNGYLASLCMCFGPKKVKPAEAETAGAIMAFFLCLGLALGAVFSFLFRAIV
Chain of Glucocorticoid receptor (Homo sapiens) (P04150 whole entry, looked up): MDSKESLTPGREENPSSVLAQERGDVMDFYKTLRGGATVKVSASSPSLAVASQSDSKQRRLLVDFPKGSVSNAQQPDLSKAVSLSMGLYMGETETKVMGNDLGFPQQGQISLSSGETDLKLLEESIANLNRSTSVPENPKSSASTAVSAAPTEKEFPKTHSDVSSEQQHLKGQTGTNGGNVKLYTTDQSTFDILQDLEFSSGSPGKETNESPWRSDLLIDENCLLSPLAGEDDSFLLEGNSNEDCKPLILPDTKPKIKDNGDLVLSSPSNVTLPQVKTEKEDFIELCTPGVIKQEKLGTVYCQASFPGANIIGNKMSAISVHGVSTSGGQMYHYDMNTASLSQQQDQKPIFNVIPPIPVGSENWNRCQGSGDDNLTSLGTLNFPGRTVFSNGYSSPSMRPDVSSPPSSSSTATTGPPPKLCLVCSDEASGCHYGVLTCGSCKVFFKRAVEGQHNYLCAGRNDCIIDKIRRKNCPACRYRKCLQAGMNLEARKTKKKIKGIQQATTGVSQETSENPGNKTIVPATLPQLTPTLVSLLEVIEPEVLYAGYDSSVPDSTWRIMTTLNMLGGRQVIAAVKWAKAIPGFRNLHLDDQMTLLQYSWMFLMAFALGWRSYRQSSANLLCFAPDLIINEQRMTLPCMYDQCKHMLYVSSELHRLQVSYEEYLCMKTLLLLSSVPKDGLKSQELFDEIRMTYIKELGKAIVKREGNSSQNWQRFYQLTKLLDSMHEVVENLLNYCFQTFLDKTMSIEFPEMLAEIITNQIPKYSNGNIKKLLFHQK
Chain of Peroxisome proliferator-activated receptor gamma (Homo sapiens) (P37231 whole entry, looked up): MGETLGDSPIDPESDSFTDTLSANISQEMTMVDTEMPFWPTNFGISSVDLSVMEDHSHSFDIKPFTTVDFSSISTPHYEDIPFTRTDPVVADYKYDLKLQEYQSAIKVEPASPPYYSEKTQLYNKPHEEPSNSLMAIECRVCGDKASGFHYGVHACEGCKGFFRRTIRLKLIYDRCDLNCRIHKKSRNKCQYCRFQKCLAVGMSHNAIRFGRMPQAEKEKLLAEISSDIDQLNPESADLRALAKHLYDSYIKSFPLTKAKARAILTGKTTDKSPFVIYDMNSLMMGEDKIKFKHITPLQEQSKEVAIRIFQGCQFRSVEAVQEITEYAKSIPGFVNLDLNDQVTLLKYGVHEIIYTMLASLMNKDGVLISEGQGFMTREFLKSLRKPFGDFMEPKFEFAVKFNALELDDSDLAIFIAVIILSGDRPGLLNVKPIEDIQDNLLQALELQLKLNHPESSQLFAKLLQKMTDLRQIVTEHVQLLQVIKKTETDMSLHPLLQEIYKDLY
Chain of human Thyroid Receptor Alpha (TRa), THRA (gene 7067) (P10827 whole entry, looked up): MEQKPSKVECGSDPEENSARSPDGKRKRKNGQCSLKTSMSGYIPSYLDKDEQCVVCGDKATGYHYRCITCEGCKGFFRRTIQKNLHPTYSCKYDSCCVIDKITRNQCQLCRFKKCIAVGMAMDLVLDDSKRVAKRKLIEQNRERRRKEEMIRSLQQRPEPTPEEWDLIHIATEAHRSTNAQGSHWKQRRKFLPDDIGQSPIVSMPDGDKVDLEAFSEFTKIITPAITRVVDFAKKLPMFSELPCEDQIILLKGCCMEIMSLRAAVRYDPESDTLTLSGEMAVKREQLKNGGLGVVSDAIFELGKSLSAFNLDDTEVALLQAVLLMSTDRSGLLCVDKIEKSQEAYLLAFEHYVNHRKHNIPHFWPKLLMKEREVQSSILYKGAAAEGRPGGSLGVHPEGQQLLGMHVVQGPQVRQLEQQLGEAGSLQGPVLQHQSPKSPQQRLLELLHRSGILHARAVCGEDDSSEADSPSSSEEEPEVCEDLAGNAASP
Chain of Estrogen receptor (Homo sapiens) (P03372 whole entry, looked up, the tested form may be a part): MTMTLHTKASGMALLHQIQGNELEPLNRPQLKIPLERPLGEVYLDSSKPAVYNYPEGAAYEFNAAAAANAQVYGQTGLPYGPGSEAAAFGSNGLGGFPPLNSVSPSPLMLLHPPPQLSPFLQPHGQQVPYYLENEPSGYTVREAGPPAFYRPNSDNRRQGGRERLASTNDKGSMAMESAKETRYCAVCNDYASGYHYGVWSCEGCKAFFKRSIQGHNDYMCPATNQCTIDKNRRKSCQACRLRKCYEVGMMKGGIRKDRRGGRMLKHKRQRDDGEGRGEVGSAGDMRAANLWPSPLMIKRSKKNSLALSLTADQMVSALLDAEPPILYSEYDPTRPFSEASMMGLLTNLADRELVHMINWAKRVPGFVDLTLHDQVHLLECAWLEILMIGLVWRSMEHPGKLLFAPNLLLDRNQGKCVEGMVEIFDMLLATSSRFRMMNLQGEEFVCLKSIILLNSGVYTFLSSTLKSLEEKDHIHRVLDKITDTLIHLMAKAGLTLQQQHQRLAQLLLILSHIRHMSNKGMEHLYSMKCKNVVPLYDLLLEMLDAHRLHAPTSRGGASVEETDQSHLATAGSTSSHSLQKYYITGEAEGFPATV
Chain of rat Androgen Receptor (AR), Ar (gene 24208) (P15207 whole entry, looked up): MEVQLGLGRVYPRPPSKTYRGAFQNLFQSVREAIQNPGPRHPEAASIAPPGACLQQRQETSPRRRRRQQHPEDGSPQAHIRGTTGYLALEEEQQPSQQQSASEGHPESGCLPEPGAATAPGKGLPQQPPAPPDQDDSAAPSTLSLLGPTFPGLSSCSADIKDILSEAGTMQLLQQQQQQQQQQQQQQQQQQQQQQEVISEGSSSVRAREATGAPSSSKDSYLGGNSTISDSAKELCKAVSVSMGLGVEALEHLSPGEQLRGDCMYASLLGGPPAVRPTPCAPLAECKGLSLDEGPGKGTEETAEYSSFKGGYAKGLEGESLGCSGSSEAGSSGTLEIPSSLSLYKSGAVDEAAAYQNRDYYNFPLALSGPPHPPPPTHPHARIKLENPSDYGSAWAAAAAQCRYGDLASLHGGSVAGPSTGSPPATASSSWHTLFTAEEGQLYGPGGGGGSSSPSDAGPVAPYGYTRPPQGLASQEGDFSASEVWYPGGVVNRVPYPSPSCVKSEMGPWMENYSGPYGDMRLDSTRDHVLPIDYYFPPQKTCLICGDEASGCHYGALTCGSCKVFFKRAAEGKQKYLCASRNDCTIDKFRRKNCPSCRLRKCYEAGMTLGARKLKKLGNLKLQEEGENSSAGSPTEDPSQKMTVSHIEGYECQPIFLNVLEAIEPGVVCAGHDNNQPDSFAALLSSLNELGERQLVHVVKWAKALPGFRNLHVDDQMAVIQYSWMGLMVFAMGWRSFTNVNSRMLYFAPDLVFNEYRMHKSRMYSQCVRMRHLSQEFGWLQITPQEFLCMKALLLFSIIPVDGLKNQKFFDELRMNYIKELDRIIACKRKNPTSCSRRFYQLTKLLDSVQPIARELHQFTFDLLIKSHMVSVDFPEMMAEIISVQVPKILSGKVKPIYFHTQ
Chain of guinea pig Sigma Receptor, Non-selective Binding, SIGMAR1 (gene 100135589) (Q60492 whole entry, looked up): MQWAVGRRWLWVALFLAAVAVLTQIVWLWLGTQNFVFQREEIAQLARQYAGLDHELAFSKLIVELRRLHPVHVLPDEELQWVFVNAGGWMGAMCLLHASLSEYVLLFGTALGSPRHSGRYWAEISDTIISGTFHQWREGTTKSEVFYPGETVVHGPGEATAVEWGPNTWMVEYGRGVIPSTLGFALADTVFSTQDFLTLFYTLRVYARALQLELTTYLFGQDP

CCCN(CCOc1c(Cl)cc(Cl)cc1Cl)C(=O)n1ccnc1
inactive: [1] | [2] | [4] | [8]
active: [3] 6.39 µM | [5] 8.36 µM | [6] 8.65 µM | [7] 6.57 µM | [9] 2.17 µM

CCCN(CCC)c1c([N+](=O)[O-])cc(C(F)(F)F)cc1[N+](=O)[O-]
inactive: [10] | [11] | [12] | [13] | [7]

O=C(O)CCCOc1ccc(Cl)cc1Cl
inactive: [12] | [13] | [8]

OCCOc1ccccc1
inactive: [10] | [11] | [14]

CC(C)N(C(=O)COc1nnc(C(F)(F)F)s1)c1ccc(F)cc1
active: [9] 7.81 µM
inactive: [10] | [11]

CC(C)(C)C(O)C(Oc1ccc(Cl)cc1)n1cncn1 (centres undefined)
active: [16] 25 µM | [7] 1.08 µM and 1.75 µM and 869 nM
inactive: [2] | [15] | [3] | [8]

O=C(O)COc1ccc(Cl)cc1Cl
inactive: [4] | [5]

COC(=O)c1ccccc1S(=O)(=O)NC(=O)Nc1nc(C)nc(OC)n1
inactive: [1] | [2]

CCOc1nc(NC)nc(NC(=O)NS(=O)(=O)c2ccccc2C(=O)OC)n1
inactive: [1] | [3] | [4] | [13] | [8]

CCOCN(C(=O)CCl)c1c(C)cccc1CC
inactive: [10] | [11] | [14]

Oc1ccc(Cl)cc1Cc1ccccc1
inactive: [2] | [15] | [17] | [6] | [7] | [8]
active: [12] 50.5 µM | [13] 12.3 µM [middle of 6 runs] | [6] 39.8 µM and 25.2 µM and 36.3 µM | [7] 12.8 µM [middle of 5 runs] | [18] 18.6 µM [middle of 6 runs]

COC(=O)c1ccccc1S(=O)(=O)NC(=O)N(C)c1nc(C)nc(OC)n1
inactive: [19] | [2]
